High-throughput results: PubChem BioAssay, National Center for Advancing Translational Sciences (NCATS)
G9a block – inhibitors of human histone lysine methyltransferase G9a. Q96KQ7. G9a H3K9 monomethylation, AlphaScreen, 2 h. Potency, µM (top dose mostly 102 µM), inactives show at the highest dose activity, negative = inhibition, most hits filed as inhibitors. hit rate 8.8% among 350,000; note: potency is the fitted concentration of half-maximal effect; % is set by controls: 0 for no effect and ±100 for the full control effect; nearly all actives have a fitted effect of over 75% in size
Target sequence (Q96KQ7 913-1193 limits assumed): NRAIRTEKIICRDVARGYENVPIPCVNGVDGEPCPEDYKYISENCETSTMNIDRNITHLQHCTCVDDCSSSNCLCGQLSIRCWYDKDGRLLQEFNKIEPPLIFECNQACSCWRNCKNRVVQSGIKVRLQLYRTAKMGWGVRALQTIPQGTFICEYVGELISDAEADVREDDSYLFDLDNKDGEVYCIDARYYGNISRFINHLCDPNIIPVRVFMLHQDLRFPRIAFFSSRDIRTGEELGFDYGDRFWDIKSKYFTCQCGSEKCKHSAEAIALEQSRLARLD
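AlphaScreen read-out: biotin-H3K9 peptide (500 nM) methylation by 20 nM enzyme with 20 uM SAM, 2 h at room temperature after 15 min compound preincubation; anti-monomethyl H3K9 antibody plus donor/acceptor beads, 10 min dark.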
L3MBTL1 inh – inhibitors of human L3MBTL1; Q9Y468; AlphaScreen L3MBTL1–H3K9me1 peptide binding; Potency, µM (doses to about 57.1 µM), for inactives: at the top dose activity, negative = inhibition, most hits filed as inhibitors; hit rate 0.66% among 230,000; AID 485360; note: potency is the fitted concentration of half-maximal effect; % is set by controls: 0 for no effect and ±100 for the full control effect; nearly all actives have a fitted effect of over 60% in size
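L3MBTL1 (50 nM) pre-complexed 30 min with biotinylated H3(1-15)K9me1 peptide (75 nM), then compounds added for 30 min at room temperature; AlphaScreen streptavidin donor/nickel chelate acceptor beads (10 ug/mL final) read after 30 min dark incubation.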
HP1b chromo inh – inhibitors of HP1-beta chromodomain binding to methylated histone tails. P83916. AID 540317. Potency, µM (highest dose often 114 µM), for inactives: at the top dose activity change, negative = inhibition, hits mostly inhibitors. AlphaScreen HP1-beta / biotin-H3K9me3 peptide binding. hit rate 0.56% among 390,000; note: potency is the fitted concentration of half-maximal effect; nearly all actives have a fitted effect of over 70% in size
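AlphaScreen: HP1-beta (50 nM) preformed 30 min with biotin-H3(1-18)K9me3 peptide (50 nM) in PBS pH 7.4, 0.01% Tween-20. Compound added for 30 min at RT, then streptavidin donor/nickel chelate acceptor beads (10 ug/mL) for 30 min.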
JMJD2A Tudor inh – inhibitors of human JMJD2A Tudor domain | hit rate 4.4% among 390,000 | AID 504339 | Potency, µM (highest dose often 114 µM), inactives show top-dose activity change, negative = inhibition, most hits filed as inhibitors | AlphaScreen JMJD2A-Tudor / H3K4me3 peptide binding; note: potency is the fitted concentration of half-maximal effect; % is set by controls: 0 for no effect and ±100 for the full control effect; nearly all actives have a fitted effect of over 50% in size
BAZ2B block – BAZ2B (human) inhibition. Q9UIF8. AlphaScreen BAZ2B-H3K14Ac peptide displacement. Potency, µM (series often up to 114 µM), for the others: at the highest dose activity change, negative = inhibition, most hits filed as inhibitors. hit rate 4.4% among 360,000. AID 504333; note: potency is the fitted concentration of half-maximal effect; % is set by controls: 0 for no effect and ±100 for the full control effect; nearly all actives have a fitted effect of over 60% in size
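Inhibition is scored as reduced AlphaScreen emission. The BAZ2B/b-H3(5-23)K14Ac complex (50 nM each) in PBS pH 7.4, 0.01% Tween-20 meets compound (up to 110 uM) for 30 min at RT before bead addition.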
PI5P4K alpha inh – PI5P4K alpha (human) kinase inhibition; AID 652105; PI5P4Kalpha enzyme, ADP-Glo luminescence, 60 min; stronger effect = lower value; max response, %; hit rate 1.2% among 330,000; active = max response of -50% or lower; inconclusive = between -30% and -50%; inactive = -30% or higher; note: value at the top dose of about 77 µM; % is set by controls: 0 for no effect and ±100 for the full control effect
Target sequence (P48426 whole entry, looked up): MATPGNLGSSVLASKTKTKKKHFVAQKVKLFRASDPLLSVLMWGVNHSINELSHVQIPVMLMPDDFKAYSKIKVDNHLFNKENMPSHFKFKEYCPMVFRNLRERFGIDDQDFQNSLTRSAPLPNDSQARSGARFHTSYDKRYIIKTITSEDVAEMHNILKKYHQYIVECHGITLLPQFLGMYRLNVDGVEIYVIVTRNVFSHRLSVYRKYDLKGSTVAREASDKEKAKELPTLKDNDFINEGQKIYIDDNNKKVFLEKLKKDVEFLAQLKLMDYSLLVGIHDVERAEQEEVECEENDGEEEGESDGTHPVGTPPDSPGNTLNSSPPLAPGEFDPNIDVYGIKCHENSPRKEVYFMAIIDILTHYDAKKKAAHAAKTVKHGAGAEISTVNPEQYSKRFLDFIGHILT
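Enzyme plus substrate dispensed, test compounds pinned in, then ATP (5 microM final) added. After 60 min at RT, ADP-Glo reagent 1 for 45 min and reagent 2 for 30 min preceded luminescence imaging.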
Starred values were filed as active, the others as inactive; ? = inconclusive; nt = no result shown; ! = a repeat was not active; [ ] = dose if it differs, or a comment. Rows were chosen to be rich in hits. Some 11% of all compounds tested hit in one or more screens of this group. Unless noted, calls come from the whole dose curve; as a rule, active = well fitted inhibition curve with a large enough effect; inconclusive = small, poorly fitted or top-dose-only effect; inactive = no such curve, though single readings can be large or run the other way.

SMILES	G9a block	L3MBTL1 inh	HP1b chromo inh	JMJD2A Tudor inh	BAZ2B block	PI5P4K alpha inh
C=CCOc1ccccc1CN1CCC(Cc2ccccc2)CC1	nt	-10%	?	3.2µM*	?	1
COc1ccc(CN2C(=O)N(c3ccccc3)C(=O)C2c2ccccc2)cc1COc1ccc(NC(C)=O)cc1 (stereo not given)	nt	nt	13%	-29%	nt	nt
O=C(CSc1nnc(-c2cccnc2)o1)c1cc2ccccc2oc1=O	?	-8%[11.4 µM]	11%	-20%	-6%	-20
CCN(CC(=O)Nc1ccc(NC(C)=O)cc1)C(=O)/C=C/c1cn(-c2ccccc2)nc1-c1cccs1	32µM*	-12%	17%	-29%	-9%	-1
Cc1cccc(C)c1OCCn1c(C2CC(=O)N(c3cccc(Cl)c3)C2)nc2ccccc21 (stereo not given)	-34%[59 µM]	nt	21%	-21%	-9%	nt
O=C(O)c1cccc(N/N=C/c2cccnc2)c1	28µM*	nt	18%	-17%	-13%	-12
Cc1cc(N2C(=O)C(O)=C(C(=O)c3cccs3)C2c2cccc(Br)c2)no1 (stereo not given)	?	-7%	-8%	-29%	-29%	1
Cc1ccc(CN(C)c2nc(-c3cccnc3)nc3ccccc23)o1	40µM*	nt	24%	-32%	-22%	-2
CC(=C\c1ccccc1)/C=C1/SC(=S)N(CCC(=O)Nc2ccccn2)C1=O	40µM*	nt	nt	nt	?	nt
Cc1nn(CC(=O)Nc2ccccc2F)c(=O)c2c(C)n(-c3ccc(Cl)cc3)nc12	6%[59 µM]	nt	18%[57 µM]	-15%	6%	nt
Cc1cccc(N2CCN(CC(=O)Nc3ccccc3[N+](=O)[O-])CC2)c1C	24%	-13%	1%	-18%	-5%	nt
COc1ccc(OC)c(NC(=O)c2c(NCc3ccc(N(C)C)cc3)sc3c2CCCC3)c1	13µM*	nt	-25%	11µM*	11µM*	nt
CC(=O)c1cccc(NC(=O)CSc2nc3c(=O)n(C)c(=O)n(C)c3n2C)c1	0%[59 µM]	nt	40%	10%	-2%	nt
O=C(CCS(=O)(=O)c1cccc2nonc12)Nc1ccc(F)cc1F	3%[59 µM]	nt	26%[57 µM]	-12%	2%	nt
O=C(c1csnn1)N1CCC2(CCCN(C(c3ccccc3)c3ccccc3)C2)CC1	4%[12.7 µM]	nt	nt	nt	nt	nt
COCC(=O)Nc1nc2n(n1)C(c1ccc(OC)cc1)CC(c1ccc(OC)cc1)N2 (stereo not given)	-41%[12.7 µM]	nt	14%	-34%	-36%	nt
COc1ccc(CCNc2oc(COc3ccccc3F)nc2C#N)cc1	35µM*	-10%	-26%	-30%	?	-7
Cc1cccc2sc(N(CCN(C)C)C(=O)C3CCN(S(=O)(=O)c4cccs4)CC3)nc12	32µM*	-4%	?	56µM*	50µM*	3
COC(=O)c1c[nH]c(=S)n1Cc1ccccc1	nt	nt	18%[57 µM]	2.8µM*	nt	-4
CC(C)(C)c1ccc(-c2n[nH]c(=S)n2-c2ccccc2)cc1	2.8µM*	9%	49%	-20%	12%	2
Cc1ccc(S(=O)(=O)N2CCN(C(=O)Cc3ccccc3)CC2)cc1C	?	-2%	35%	-21%	5%	2
COC(=O)c1[nH]c2ccccc2c1NC(=O)/C=C/c1ccc2c(c1)OCO2	1%[59 µM]	-2%	19%	1%	-30%	-2
CCOc1ccc(CCNC(=O)C2=C(C)C(=O)OC23CCCCC3)cc1	0%[59 µM]	nt	28%	-6%	-5%	nt
Nc1nonc1-c1nc2ccccc2n1Cc1cccc(Cl)c1	23%[59 µM]	nt	21%	-13%	-2%	nt
Cc1ccc(N2CC(C(=O)Nc3nnc(SCc4cccnc4)s3)CC2=O)cc1 (stereo not given)	16µM*	nt	47%	-3%	-3%	-16
SMILES	G9a block	L3MBTL1 inh	HP1b chromo inh	JMJD2A Tudor inh	BAZ2B block	PI5P4K alpha inh
Cc1ccccc1C1CC(=O)Oc2cc(C)c(Br)c(C)c21 (stereo not given)	30%	nt	nt	nt	nt	nt
CCOCCc1nn2c(=O)cc(COC(=O)CNC(=O)c3cccc(C)c3)nc2s1	13%[59 µM]	nt	76%	-20%	-20%	nt
Cn1cc(-c2cc3n(n2)CCC(=O)N3CC(=O)NCc2ccccc2)c2ccccc21	3%[59 µM]	nt	7%[57 µM]	-22%	-9%	nt
Cc1ccc(-c2nc3ccccn3c2NCc2ccc3c(c2)OCO3)cc1	?	?	?	100µM*	?	1
CC(=O)c1ccc(NC(=O)CSc2cn(CC(=O)N3CCCCC3)c3ccccc23)cc1	-4%[59 µM]	nt	38%	-3%	-25%	nt
CCc1nnc(NC(=O)/C=C/c2ccco2)s1	50µM*	-1%	38%	-11%	4%	-11
COC(=O)/C=C1\SC(=NC(=O)c2cccc([N+](=O)[O-])c2)NC1=O	35µM*	nt	0%	-24%	-25%	2
CCn1c(CCNC(=O)c2ccc(Cl)cc2Cl)n[nH]c1=S	40µM*	4%	41%	7.1µM*	9%	nt
COc1cc(NC2c3ncccc3C(=O)N2Cc2ccco2)cc(OC)c1OC (stereo not given)	35µM*	nt	20%	-20%	-8%	3
CCC(=O)N1CCc2cc(S(=O)(=O)CCC(=O)Nc3ccc(Cl)c(C(F)(F)F)c3)ccc21	?	nt	44%	1%	nt	nt
Cc1ccc(NC(=O)c2ccc3c(c2)CCN3S(C)(=O)=O)cc1C	18%[59 µM]	-5%	-13%	16µM*	-4%	?
CCOC(=O)Nc1ccc2c(c1)nc1n2CCN(CCOC)C1	-7%	nt	43%	-20%	9%	0
CC(NC(=O)CC1Sc2ccccc2NC1=O)c1ccccc1 (stereo not given)	-6%	-12%	56%	-2%	23%	1
COc1ccc(/C(C)=N/NC(=O)c2nnn(-c3nonc3N)c2-c2ccccc2)cc1	50µM*	nt	26%	-7%	?	1
O=C(N/N=C/C=C\c1ccco1)c1ccccn1	35µM*	28µM*	?	79µM*	56µM*	-55*
CCNC(=O)C1CCN(S(=O)(=O)c2ccc3c(c2)CCCN3C(C)=O)CC1	12%[59 µM]	nt	25%[57 µM]	1%	10%	nt
CC(=O)Nc1ccc2c(c1)nc(CN1CCCC1)n2C	18µM*	nt	34%	-1%	-5%	nt
Cc1cc(/C=N/n2cnnc2)c(C)n1-c1ccc(OCc2ccc(Cl)cc2)cc1	40µM*	nt	?	45µM*	79µM*	0
CSc1nc2sc3c(c2c(=O)n1C1CCCCC1)CCN(C)C3	50µM*	-2%	46%	-35%	-29%	-5
CCOc1ccc(N2C(=O)CC(NCCNc3ccc([N+](=O)[O-])cn3)C2=O)cc1 (stereo not given)	3.2µM*	-4%	41%	-24%	-20%	0
